From ChEMBL document CHEMBL4513216, “Probing the Open Global Health Chemical Diversity Library for Multistage-Active Starting Points for Next-Generation Antimalarials” (ACS Infect Dis, 2020)
Screen size: about 69,000 compounds; about 8,600 (12%) showed an effect of 50% or more. Shown is part of a subset that was picked to be rich in strong results.

System: Plasmodium berghei
Test: Screen against P. berghei liver stage (PbLuc), transformed with Luciferase, at 10uM
Assay type: functional, HepG2
Conditions: tested at 10 uM

Point of comparison: `CCN(CC)C(=O)c1c(Br)cnn1CC`, INHIBITION 29.3%. Against it:
- Cn1ncc2c(=O)[nH]c(CN3CCCC3c3ccccc3Cl)nc21 (stereo not drawn) — lower, -19.6%
- Cc1ccc(-c2nc(C(=O)N(C)C3CCN(C)CC3)cs2)c(C)c1 — lower, 27.7%
- Cc1sc(Br)cc1S(=O)(=O)NCCCN — lower, 8.08%
- CC(=O)N1CCCN(C(=O)NCC2(c3cccs3)CCCC2)CC1 — lower, 23.9%
- Cc1nc(C)n(CC2CCCN(CCOc3ccc(F)cc3)C2)n1 (stereo not drawn) — lower, 4.52%
- CN1CCO[C@H]2CN(S(=O)(=O)c3ccc(C#N)cc3)C[C@H]21 — lower, 5.63%
- CC(C)NCC1(COc2ccccc2)C[C@@H](O)[C@@H](O)C1 (stereo partly drawn) — higher, 38.3%
- O=C(COCCc1ccccc1)N1CCCC(n2cncn2)C1 (stereo not drawn) — lower, 7.12%
- NC(=O)c1ccc(OCC(=O)N2CCCC(n3cccn3)C2)cc1 (stereo not drawn) — lower, -25.9%
- O=C(COCCc1ccccc1)N1CCCC(n2cccn2)C1 (stereo not drawn) — higher, 61.9%
- NC(=O)COc1cccc(C(=O)N2CCCC(n3cccn3)C2)c1 (stereo not drawn) — lower, 20.1%
- O=C(CCNc1ncccn1)N1CCCC(n2cccn2)C1 (stereo not drawn) — higher, 50.3%
- O=C(COCC1CC1)N1CCCC(n2cccn2)C1 (stereo not drawn) — lower, 8.48%
- O=C(CCNc1ncccn1)N1CCCC(n2ccnc2)C1 (stereo not drawn) — lower, 21.1%
- NC(=O)c1cccc(OCC(=O)N2CCCC(n3cccn3)C2)c1 (stereo not drawn) — higher, 57.5%
- O=C(CCCNc1ncccn1)N1CCCC(n2cccn2)C1 (stereo not drawn) — lower, 8.48%
- Cc1nn(C)c(N(C)C)c1CNC(C)COc1ccc(F)cc1F (stereo not drawn) — lower, -41.6%
- O=S(=O)(NCCC(O)c1ccoc1)c1ccc(Cl)s1 (stereo not drawn) — lower, -5.22%
- COc1cc2nc(C)n(CC(=O)NCCO)c(=O)c2cc1OC — lower, 4.82%
- COc1cc(OC)cc(-c2noc(CC(N)c3ccccc3)n2)c1 (stereo not drawn) — higher, 36.3%
- CN1CCN(Cc2nnc(C3CCN(S(C)(=O)=O)CC3)n2C)CC1 — lower, -14.3%
- CN(CC(F)(F)F)C(=O)CNC(=O)N1CCCC(N(C)C)C1 (stereo not drawn) — higher, 53.3%
- CN(CC(F)(F)F)C(=O)CNC(=O)N1CCCC(C(F)(F)F)C1 (stereo not drawn) — lower, 18.6%
- CC1CCN(C(=O)NCC(=O)N(C)CC(F)(F)F)C1 (stereo not drawn) — lower, 18.6%
- NCC(=O)N1CCCC(c2cncc(Nc3ncccn3)n2)C1 (stereo not drawn) — higher, 51.7%
- COc1ccccc1Oc1cncc(C2CCCN(CC(N)=O)C2)n1 (stereo not drawn) — lower, 20.8%
- NCC(=O)N1CCCC(c2ccnc(Nc3cnccn3)n2)C1 (stereo not drawn) — lower, 18.9%
- c1cnc(Nc2cncc(C3CCCN(c4ncccn4)C3)n2)nc1 (stereo not drawn) — lower, -0.371%
- c1cnc(Nc2cncc(C3CCCN(c4cnccn4)C3)n2)nc1 (stereo not drawn) — lower, -6.3%
- NCC(=O)N1CCCC1c1nccnc1Nc1ncccn1 (stereo not drawn) — higher, 59%
- COCC(=O)N1CCCC1c1nccnc1Nc1ncccn1 (stereo not drawn) — lower, 7.05%
- NC(=O)CN1CCCC(c2cncc(Nc3ncccn3)n2)C1 (stereo not drawn) — higher, 59%
- CCC(=O)N1CCCC1c1nccnc1Nc1ncccn1 (stereo not drawn) — higher, 42.6%
- CCS(=O)(=O)N1CCC2(CCC2NC(=O)c2ccn(C)c2)CC1 (stereo not drawn) — lower, 8.53%
- O=C(c1ccno1)N1CCO[C@@H]2CC(COCc3ccccn3)C[C@H]21 (stereo partly drawn) — lower, 8.6%
- COc1cc(C(=O)N(Cc2cnn(C)c2)C(C)C)ccc1C — lower, 14.1%
- COc1cc(N2CC[C@@H]3O[C@H](C(=O)NCC4CC4)C[C@@H]32)ncn1 — lower, -22.1%
- Cc1cc(Oc2ccccc2F)nc(C2CCCCN2)n1 (stereo not drawn) — lower, 10.9%
- CN(Cc1nnn(CC2CC2)n1)C(=O)c1ccccc1 — lower, 1.74%
- Cc1ccc(CN(C)C(=O)CCn2c(=O)n(C)c3ccccc32)o1 — higher, 49.7%
- CCn1c(=O)n(CCC(=O)N(C)Cc2ccc(C)o2)c2ccccc21 — lower, 15.4%
- CCCn1c(=O)n(CCC(=O)N(C)Cc2ccc(C)o2)c2ccccc21 — higher, 83.2%
- CCN1CCC(NC(=O)NCC(O)c2ccc(Cl)c(F)c2)CC1 (stereo not drawn) — higher, 43.1%
- O=C1NCc2ccccc2CC12CCCN(CCCc1ccccc1)C2 (stereo not drawn) — lower, 27.5%
- CC(C)CCN1CCCC12Cc1ccccc1CNC2=O (stereo not drawn) — lower, 14.3%
- Cc1cc(C)c(CN2CCCC23Cc2ccccc2CNC3=O)c(C)c1 (stereo not drawn) — higher, 68.9%
- Cc1ccc(CN2CCCC23Cc2ccccc2CNC3=O)cc1 (stereo not drawn) — higher, 52.4%
- O=C1Nc2ccccc2CC12CCCN2Cc1ccc(F)cc1 (stereo not drawn) — lower, -38.7%
- CC(C)(C)CN1CCCC12Cc1ccccc1CNC2=O (stereo not drawn) — higher, 32.5%
- O=C1Nc2ccccc2CC12CCCN2Cc1ccccn1 (stereo not drawn) — lower, 27.5%
- Cc1ccc(CCN2CCCC23Cc2ccccc2CNC3=O)cc1 (stereo not drawn) — higher, 54.9%
- O=C1Nc2ccccc2CC12CCCN2Cc1cccnc1 (stereo not drawn) — lower, -2.28%
- O=S(=O)(c1cccnc1)N1C[C@H]2CCC[C@@]2(COc2ccccn2)C1 — higher, 38.5%
- CCn1c(N)nc2cc(C(=O)NCCc3ccncc3)cnc21 — lower, -20%
- Nc1ccc(CC2CCCN(Cc3c[nH]cn3)C2)nn1 (stereo not drawn) — lower, -4.87%
- COc1ccc(CN2CCn3cc(CN4CCCCC4)nc3C2)cc1 — lower, 0.79%
- CC(C)Oc1ccc(C(=O)N2CCCCC2Cn2cccn2)cn1 (stereo not drawn) — lower, -21.645%
- O=C(c1cccnc1)N1CCc2c(nc(N3CCCC3)[nH]c2=O)C1 — higher, 46%
- CN(C)c1nc2c(c(=O)[nH]1)CCN(C(=O)c1ccc(=O)[nH]c1)C2 — lower, 4.1%
- CN(C)c1nc2c(c(=O)[nH]1)CCN(C(=O)c1cccc3nccnc13)C2 — lower, 6.8%
- CN(C)c1nc2c(c(=O)[nH]1)CCN(C(=O)c1c[nH]c(=O)c(Cl)c1)C2 — higher, 51.1%
- CCCc1ccc(C(=O)N2CCc3c(nc(N(C)C)[nH]c3=O)C2)cc1 — lower, 23.3%
- Cc1nc(C(C)C)ncc1C(=O)N1CCc2c(nc(N(C)C)[nH]c2=O)C1 — higher, 50.1%
- CN(C)c1nc2c(c(=O)[nH]1)CCN(C(=O)C1CCCO1)C2 (stereo not drawn) — lower, 6.26%
- O=c1[nH]c(-c2cccnc2)nc2c1CCN(S(=O)(=O)N1CCCC1)C2 — lower, 23.6%
- O=C(c1ccc(=O)[nH]c1)N1CCc2c(nc(-c3cccnc3)[nH]c2=O)C1 — higher, 61.8%
- CCc1onc(C)c1C(=O)N1CCN(c2ncc3c(n2)CCOC3)CC1 — lower, 17.05%
- Cc1n[nH]c(C)c1C1COCCN1C(=O)c1n[nH]c2ccccc12 (stereo not drawn) — lower, -2.25%
- O=c1[nH]nc(CCCN2CCOCC2)n1Cc1cccc(F)c1 — lower, 10.3%
- O=C(CCN1CCCCC1)Nc1c2c(cc3c1CCC3)CCC2 — lower, 18.8%
- Cn1cc(S(=O)(=O)NCCc2ccsc2)cn1 — higher, 70.9%
- Cn1cc(S(=O)(=O)NCc2ccsc2)cn1 — lower, -17.8%
- Cn1cc(S(=O)(=O)NCC(C)(O)c2ccsc2)cn1 (stereo not drawn) — lower, 16.3%
- CNc1nc(C(=O)N2CCCC(COc3ccc(F)cc3)C2)cs1 (stereo not drawn) — higher, 44.9%
- Cn1ccc(C(=O)N2CCC(Cc3cnc4[nH]ccc4c3)C2)n1 (stereo not drawn) — lower, -77.5%
- CCCC(=O)N(C)C(c1cccc(F)c1)c1ccccn1 (stereo not drawn) — lower, 13.6%
- Cc1cccn2c(=O)cc(CSCC(=O)Nc3nnc(C(C)C)s3)nc12 — lower, 14.7%
- Cc1ccc2nc(CSCC(=O)Nc3nnc(C(C)C)s3)cc(=O)n2c1 — higher, 50.2%
- CC(C)c1nnc(NC(=O)CSCc2cc(=O)n3ccccc3n2)s1 — higher, 38.9%
- Cc1cccc2nc(CSCC(=O)Nc3nnc(C(C)C)s3)cc(=O)n12 — lower, 24.5%
- Cc1ccn2c(=O)cc(CSCC(=O)Nc3nnc(C(C)C)s3)nc2c1 — higher, 52.5%
- Cc1nnc(NC(=O)CSCc2cc(=O)n3ccccc3n2)s1 — lower, 27.5%
- c1ncn(CC2CN(CCCOc3ccc4c(c3)OCO4)CCO2)n1 (stereo not drawn) — higher, 36.1%
- O=C(Nc1ccccn1)N(CCO)Cc1ccccc1Br — lower, 10.2%
- Cn1cnc2c1C(COCC1CCOCC1)CN(c1ncccn1)C2 (stereo not drawn) — higher, 33.4%
- Cc1nc(O)c2nnn(C[C@H]3CCCN3C(=O)c3cccs3)c2n1 — higher, 31.6%
- CCn1ncnc1CN1CCc2[nH]cnc2C1Cc1ccccc1 (stereo not drawn) — lower, -56.1%
- COc1ncccc1CN1CCc2[nH]cnc2C1CCSC (stereo not drawn) — higher, 33.4%
- CSCCC1c2nc[nH]c2CCN1Cc1ccnc2ccccc12 (stereo not drawn) — lower, -9.67%
- CSCCC1c2nc[nH]c2CCN1Cc1ccccc1C#N (stereo not drawn) — higher, 40.9%
- CSCCC1c2nc[nH]c2CCN1Cc1ccccc1C(F)(F)F (stereo not drawn) — higher, 69.1%
- CSCCC1c2nc[nH]c2CCN1Cc1cncn1C (stereo not drawn) — higher, 56.1%
- CSCCC1c2nc[nH]c2CCN1Cc1cc(Cl)ccc1O (stereo not drawn) — higher, 70.6%
- O=C(O)C1c2nc[nH]c2CCN1Cc1ccccc1-c1ccccc1 (stereo not drawn) — lower, 12.7%
- CCn1ncnc1CN1CCc2[nH]cnc2C1CCc1ccccc1 (stereo not drawn) — lower, 1.94%
- CCn1cc(NC(=O)C2CCC(=O)N2Cc2ccco2)cn1 (stereo not drawn) — lower, 20.4%
- CCc1noc(C2CC(=O)N(CCN(C)C)C2)n1 (stereo not drawn) — higher, 35.1%
- COc1ccccc1C(=O)N1CCNCC1C(N)=O (stereo not drawn) — lower, 9.2%
- CC(O)(CCc1ccccc1)CNC(=O)c1ccc(F)cc1 (stereo not drawn) — lower, 26.8%
- CC(O)(CCc1ccccc1)CNC(=O)c1ccsc1 (stereo not drawn) — higher, 50.2%
- CSCCC(C)(O)CNC(=O)c1ccsc1 (stereo not drawn) — lower, 8.61%
- Cn1cccc1CN1CCC2(CCCN(C(=O)c3cnccn3)C2)C1 (stereo not drawn) — lower, 2.01%
- CCn1cc(NC(=O)NCCc2ccc3c(c2)OCCO3)cn1 — lower, -27.8%
- CCn1cc(NC(=O)NCc2ccc3c(c2)OCCO3)cn1 — higher, 33%
- CCn1cc(NC(=O)CCc2ccc3c(c2)OCCCO3)cn1 — higher, 55.5%
- COc1c(CNC2CCCOc3ccccc32)c(C(C)C)nn1C (stereo not drawn) — lower, 15.3%
- NC(=O)c1cnc2n1CCN(C(=O)c1ccc(Cn3cccc3)cc1)C2 — lower, 15.5%
